Compound activity (PubChem BioAssay)
Hits are enriched below; roughly 1.5% of the tested compounds scored in any of these assays.
MenB inh: inhibitors of Mycobacterium tuberculosis MenB enzyme; 0.43% of 100,000 active; MenB enzyme assay, absorbance read-out; inhibition, % (no concentration beside the values); AID 540299; P9WNP5; in the data active = inhibition above about 21%, passing the limit was not always enough
Target sequence (P9WNP5 whole entry, looked up): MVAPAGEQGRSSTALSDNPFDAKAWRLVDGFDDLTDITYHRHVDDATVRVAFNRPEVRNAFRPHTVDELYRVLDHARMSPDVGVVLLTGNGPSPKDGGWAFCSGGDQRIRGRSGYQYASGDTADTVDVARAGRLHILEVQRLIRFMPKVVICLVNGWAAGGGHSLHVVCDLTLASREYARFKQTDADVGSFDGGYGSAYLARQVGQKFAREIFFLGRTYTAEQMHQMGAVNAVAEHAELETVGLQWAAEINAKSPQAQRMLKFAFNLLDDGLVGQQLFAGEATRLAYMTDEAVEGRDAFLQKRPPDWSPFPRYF
AID504770: growth inhibitors of E. coli YBA685 in a screen for V. cholerae RctB (chromosome II replication) inhibitors | E. coli YBA685 rctB-dependent plasmid, OD600 growth, 3 h; stronger effect = lower value | z-score (test concentration not listed) | 0.27% of 130,000 active; in the data active = z-score below about -2, passing the limit was not always enough
Mtb MbtI inh: inhibitors of Mycobacterium tuberculosis siderophore enzyme MbtI; purified MbtI enzyme, fluorescence intensity read-out; AID 493033; 0.89% of 100,000 active; inhibition, % (test concentration not listed); in the data active = inhibition mostly above about 56%, no sharp cut-off; inactive = mostly below about 77%
PV pol inh: poliovirus RNA polymerase inhibition | P03300 | poliovirus polymerase elongation, fluorescence polarization; stronger effect = lower value | % elongation, % (compound at 16.7 µg/mL) | 0.66% of 150,000 active | AID 588519; in the data active = % elongation below about 90%
Hits are given with their value; ! = repeats disagree.

COc1cccc(C2=NS(=O)(=O)N(C)C(C(=O)Nc3cccc(O)c3)=C2)c1 was read as PV pol inh -16.
Screening CCN1C(=O)C(=Cc2ccc(OC(F)F)cc2)C(=O)N(CC)C1=S returned MenB inh inactive, AID504770 inactive, Mtb MbtI inh 54 and PV pol inh inactive.
O/N=c1/sc2ccccc2n1CCS was read as MenB inh inactive, AID504770 inactive, Mtb MbtI inh 69 and PV pol inh inactive.
O=C1NC(=Nc2ccccc2)CS1 was read as MenB inh inactive, AID504770 inactive, Mtb MbtI inh inactive and PV pol inh inactive.
For CCOc1ccc(CCNC(=O)c2cnc3c(-c4ccc(F)cc4)c(C)nn3c2C)cc1 the results were PV pol inh inactive.
For C=CCN1C(=O)/C(=C\c2ccc(OCc3ccccc3C#N)cc2)C(=O)NC1=S the results were MenB inh inactive, AID504770 inactive, Mtb MbtI inh 74 and PV pol inh inactive.
Screening FC(F)(F)c1n[nH]c(=S)n1/N=C/c1c[nH]c2ccccc12 returned MenB inh inactive, AID504770 inactive and PV pol inh inactive.
Screening CN(C)CCC(=O)c1ccccc1 returned AID504770 inactive, Mtb MbtI inh inactive and PV pol inh inactive.
For CCCCC1(O)CC(C)(C)N([O])C(C)(C)C1 the results were MenB inh 44, AID504770 inactive, Mtb MbtI inh inactive and PV pol inh inactive.
CCOc1ccc(-c2c(=O)n(O)c3ccccc3[n+]2[O-])cc1 was read as MenB inh inactive, AID504770 inactive, Mtb MbtI inh 87 and PV pol inh inactive.
Screening [S-]c1n[n+]2cccnc2s1 returned MenB inh inactive, AID504770 inactive, Mtb MbtI inh inactive and PV pol inh inactive.
c1ccc2sc(N3CCOCC3)nc2c1 was read as AID504770 inactive.
`O=C(O)c1cccnc1SC1CC(=O)N(c2ccc(Cl)cc2)C1=O` (stereo not given) gave MenB inh inactive, AID504770 inactive, Mtb MbtI inh 65.5 and PV pol inh inactive.
Screening N#Cc1oc2ccccc2c1NC(=O)COC(=O)c1ccc(N2C(=O)c3ccccc3C2=O)cc1 returned MenB inh inactive, AID504770 inactive, Mtb MbtI inh inactive and PV pol inh inactive.
COC(=O)c1c(NC(=O)COc2ccc(Cl)cc2C)sc2c1CCCCC2 was read as PV pol inh 85.
Screening [N-]=C=C1C(=O)N(CCc2ccccc2)C(=O)[C@H]([n+]2ccccc2)[C@H]1c1ccc(Cl)cc1 returned MenB inh inactive, AID504770 inactive and PV pol inh 69.
COc1ccc(S(=O)(=O)N2CCN(c3cccc(Cl)c3C)CC2)cc1OC was read as MenB inh inactive, AID504770 inactive, Mtb MbtI inh inactive and PV pol inh inactive.
Screening COC(CN(C)C(=O)c1c[nH]c2ccc(S(=O)(=O)Nc3ccccc3F)cc2c1=O)OC returned MenB inh inactive, AID504770 inactive, Mtb MbtI inh inactive and PV pol inh inactive.
`CSC(C)C(=O)C1=C(O)c2ccccc2C1=O` (stereo not given) gave AID504770 inactive.
CC(C)Cc1csc2ncnc(NCCO)c12 was read as MenB inh inactive, AID504770 inactive, Mtb MbtI inh inactive and PV pol inh 88.
Screening Cc1ccc(N(O)S(=O)(=O)c2ccc(C)cc2)cc1 returned MenB inh inactive, AID504770 inactive, Mtb MbtI inh 65 and PV pol inh inactive.
`CCC(C)NC(=O)C1COc2ccccc2O1` (stereo not given) gave MenB inh inactive, AID504770 inactive, Mtb MbtI inh inactive and PV pol inh inactive.
`Cc1nn(Cc2c(Cl)cccc2Cl)c(Cl)c1CN1CCN(CC(=O)N2CCCC2)CC1` gave MenB inh inactive, AID504770 inactive, Mtb MbtI inh inactive and PV pol inh 87.
Screening CCn1cc(C(=O)NN)c(=O)c2cc(F)c(N3CCCC3)cc21 returned MenB inh inactive, AID504770 inactive, Mtb MbtI inh inactive and PV pol inh inactive.
Screening CCCc1ccc(OC(C)C(=O)Nc2sc3c(c2C(=O)OC)CCCCC3)cc1 (stereo not given) returned PV pol inh 86.
CCC(C)NC(=S)Nc1ccccc1 (stereo not given) was read as MenB inh 30, AID504770 inactive, Mtb MbtI inh inactive and PV pol inh inactive.
CC(=O)NC(=S)Nc1cccc(C)c1 was read as MenB inh inactive, AID504770 inactive, Mtb MbtI inh inactive and PV pol inh inactive.
CCC(C)(C)c1nnc(N)s1 was read as MenB inh inactive, AID504770 inactive, Mtb MbtI inh 99.3 and PV pol inh inactive.
`O=C1CCCC(O)=C1N=Nc1ccc(C(=O)O)cc1` gave MenB inh inactive, AID504770 inactive, Mtb MbtI inh inactive and PV pol inh 76.
For Cc1onc(-c2ccccc2)c1C(=O)OCC(=O)c1ccc2[nH]c(=O)[nH]c2c1 the results were MenB inh inactive, AID504770 inactive, Mtb MbtI inh inactive and PV pol inh 76.0.
Screening O=c1c(-c2ccc(I)cc2)[n+]([O-])c2ccccc2n1O returned MenB inh inactive, AID504770 inactive, Mtb MbtI inh inactive and PV pol inh inactive.
CCOC(=O)/C(C#N)=C1\CC2CCC1(C)C2(C)C (stereo not given) was read as MenB inh inactive, AID504770 inactive, Mtb MbtI inh 83.8 and PV pol inh inactive.
For CCOC(=O)c1c(C)n(C)c2ccc(OCC)cc12 the results were MenB inh inactive, AID504770 inactive and PV pol inh inactive.
`CCS(=O)(=O)c1ccc2oc(Nc3cc(C)cc(C)c3)nc2c1` gave MenB inh inactive, AID504770 inactive, Mtb MbtI inh inactive and PV pol inh inactive.
COCc1cc(C)nc2sc3c(=O)[nH]c(-c4ccccc4O)nc3c12 was read as MenB inh inactive, AID504770 inactive and PV pol inh inactive.
Cc1noc(C)c1CSc1nc(C)c(C)n1C1CCCCC1 was read as MenB inh inactive, AID504770 inactive, Mtb MbtI inh inactive and PV pol inh inactive.
COc1cccc(N=C2NNC(C)=C(C(=O)N(C)C)S2)c1 was read as MenB inh inactive, AID504770 inactive, Mtb MbtI inh 59 and PV pol inh 83.
`O=C1C=CC(=NS(=O)(=O)c2ccc(C(=O)O)cc2)C=C1` gave MenB inh inactive, AID504770 inactive, Mtb MbtI inh 91 and PV pol inh inactive.
O/N=C/c1nc2cc(Cl)ccc2o1 was read as MenB inh inactive, AID504770 inactive, Mtb MbtI inh inactive and PV pol inh 76.
CCOC(=O)c1nnn(-c2nonc2-n2cccc2)c1C was read as MenB inh inactive, AID504770 inactive, Mtb MbtI inh inactive and PV pol inh inactive.
`O=C(O)Cc1n[nH]c(=O)c2ccccc12` gave MenB inh 37, AID504770 inactive, Mtb MbtI inh inactive and PV pol inh inactive.
Screening Cc1ccc(CCNC(=O)c2cnc3c(-c4ccc(F)cc4)c(C)nn3c2C)cc1 returned PV pol inh 76.
Screening O=C1/C(=C/c2cc3ccccc3o2)CC/C1=C\c1cc2ccccc2o1 returned MenB inh inactive, AID504770 inactive, Mtb MbtI inh inactive and PV pol inh inactive.
For CCOc1ccc(NC(=O)N2CCC(CN3CCC(C)CC3)CC2)cc1 the results were PV pol inh inactive.
